From PubChem BioAssay AID1376 (SRMLSC, 2008)
Hit rate of the full screen: of about 220,000 compounds, about 530 (0.24%) were called active. Cut-off read from the data, not from the text of the source: active = inhibition above about 13%; inconclusive = no clear call, values can overlap the other calls; inactive = below that. The full list was thinned out, with actives kept by preference. Potency and affinity values are given separately.

Each molecule was assayed against Bifunctional protein GlmU (Mycobacterium tuberculosis (strain ATCC 25618 / H37Rv)) (UniProt P9WMN3) (assay: inhibition of mycobacterial GlmU enzyme – biochemical, glucosamine-1-phosphate acetyltransferase (AID 1376;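 note: 0% = complete reaction with vehicle and 100% = reaction without substrate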)). Conditions: M. tuberculosis GlmU acetyltransferase enzyme assay; stronger effect = higher value;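 tested at 30 µM in the primary screen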.
Bifunctional protein GlmU (Mycobacterium tuberculosis (strain ATCC 25618 / H37Rv)), sequence (P9WMN3 whole entry, looked up): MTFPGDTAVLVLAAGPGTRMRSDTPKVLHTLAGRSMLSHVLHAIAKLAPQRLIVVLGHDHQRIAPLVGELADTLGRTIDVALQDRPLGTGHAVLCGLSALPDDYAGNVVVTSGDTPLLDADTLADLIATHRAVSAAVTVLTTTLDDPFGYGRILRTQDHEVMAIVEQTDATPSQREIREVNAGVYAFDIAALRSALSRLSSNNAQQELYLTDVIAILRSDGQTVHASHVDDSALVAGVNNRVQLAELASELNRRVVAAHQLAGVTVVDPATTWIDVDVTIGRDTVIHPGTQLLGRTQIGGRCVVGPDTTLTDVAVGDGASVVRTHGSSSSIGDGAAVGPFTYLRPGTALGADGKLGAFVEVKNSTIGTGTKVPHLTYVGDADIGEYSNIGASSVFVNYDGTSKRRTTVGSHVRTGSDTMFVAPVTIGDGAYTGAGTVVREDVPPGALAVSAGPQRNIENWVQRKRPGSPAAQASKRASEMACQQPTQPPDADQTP
In the case of `O=C(O)/C=C/c1ccc(O)c(O)c1`, the inhibition was 5.24% (inactive). In the case of `CCC1(C)Cc2c(C#N)c(N)n(-c3ccccc3)c(=S)c2CO1` (stereo not drawn), the inhibition was 6.07% (inactive). For `CCN1C(=O)CC(N2CCOCC2)C1=O` (stereo not drawn), the inhibition was -3.77% (inactive). `Cn1c(=N)n(CC(=O)c2ccccc2)c2ccccc21` was tested, and the inhibition was 3.23% (inactive). With `COc1ccc(NC(=O)c2cc3nc(-c4ccccc4)cc(-c4ccccc4)n3n2)c(OC)c1` the inhibition was 20.8% (active). For `CCCS(=O)(=O)N1CCC(C(=O)NCCCOC(C)C)CC1`, the inhibition was -1.86% (inactive). In the case of `CCOC(=O)C1CCN(c2c(NCc3ccc(N(C)C)cc3)c(=O)c2=O)CC1`, the inhibition was 14.4% (active). For `CC[n+]1c(/C=C/c2ccc(N(C)C)cc2)ccc2ccccc21`, the inhibition was 2.12% (inactive). With `COc1ccccc1C(=O)NCc1n[nH]c(=S)n1Cc1ccccc1` the inhibition was 0.36% (inactive). In the case of `COC(=O)N/N=C(\C)c1ccc(OC(F)F)cc1OC(F)F`, the inhibition was 6.36% (inactive). `O=[N+]([O-])c1ccc(O)c(/C=N/Nc2nc3ccccc3[nH]2)c1` was tested, and the inhibition was 2.26% (inactive). In the case of `CS(=O)(=O)N1CCC(C(=O)Nc2ccc(C(F)(F)F)cc2)CC1`, the inhibition was -0.68% (inactive). For `Cc1ccc(-n2c(C)cc(/C=c3/sc4nc5ccccc5n4c3=O)c2C)cc1`, the inhibition was 0.75% (inactive). With `CCOc1ccc(/C=C2/SC(=O)NC2=S)cc1` the inhibition was -3.11% (inactive). With `COc1cc(/C=C2\SC(=Nc3ccc(O)cc3)NC2=O)cc(OC)c1OC` the inhibition was -1.9% (inactive). In the case of `CCCCCC/C(C)=C1/SC(=S)NC1=O`, the inhibition was -3.54% (inactive). In the case of `Cc1nc(NC(N)=S)sc1C(=O)Nc1ccccc1`, the inhibition was 14.8% (active). For `CCc1c(C)sc(NC(=O)c2ccco2)c1C(=O)N1CCCCC1`, the inhibition was 0.95% (inactive). With `COc1ccc(C2C(C(C)=O)=C(O)C(=O)N2c2nccs2)c(OC)c1` (stereo not drawn) the inhibition was 0.3% (inactive). In the case of `Cc1nc(NC(=O)C2CC2)sc1C`, the inhibition was -0.38% (inactive). `CC(C)NC1=C(Cl)C(=O)c2ccccc2C1=O` was tested, and the inhibition was 13.7% (active). With `COC(C[C@@H]1O[C@@H]1C(=O)[C@H](C)OCc1ccccc1)OC` the inhibition was -0.47% (inactive). For `CC(C)(C)NC(=O)NC(=O)COC(=O)c1ccc2c(c1)S(=O)(=O)N=C1CCCCCN12`, the inhibition was -5.9% (inactive). `Cc1ccc(-n2c(-c3ccccc3)cc(/C=N/NC(=O)CC#N)c2-c2ccccc2)cc1` was tested, and the inhibition was -1.01% (inactive). In the case of `O=c1cc2oc3cc(O)c(O)cc3c(-c3ccccc3O)c-2cc1O`, the inhibition was 15.4% (active). `Cn1c(SCC(=O)N/N=C/C=C\c2ccco2)nc2ccccc21` was tested, and the inhibition was -4.83% (inactive). With `CC1=CC(C)(C)N2C(=O)C3(C(C#N)=C(N)OC4=C3C(=O)CCC4)c3c(C)c(C)cc1c32` (stereo not drawn) the inhibition was 0.73% (inactive). In the case of `COc1ccc(CS(=O)/C(Cl)=C(/Cl)C(=O)Nc2ccc(OC)nc2)cc1` (stereo not drawn), the inhibition was 14.6% (active). `CC(C)(CNc1ccc([N+](=O)[O-])cc1Cl)CNS(C)(=O)=O` was tested, and the inhibition was -2.7% (inactive). `Cc1ccc(-c2ccccc2)n1-c1cccc(C(=O)O)c1` was tested, and the inhibition was 5.34% (inactive). For `COc1ccc(OCc2cccc(C(=O)O)c2)cc1`, the inhibition was -3.31% (inactive). With `COC(=O)c1c(NC(=O)C2COc3ccccc3O2)sc2c1CCN(C(C)=O)C2` (stereo not drawn) the inhibition was 2.68% (inactive). In the case of `O=C(CCCOc1ccc(Cl)cc1Cl)NCc1ccncc1`, the inhibition was 2.06% (inactive). `Cc1cccc(NC(=O)CN2C(=O)S/C(=C\c3ccc(-c4cccc(C(=O)O)c4C)o3)C2=O)c1` was tested, and the inhibition was 5.54% (inactive). For `O=C(/C=C/NNC(=O)c1cccc(Br)c1)c1cccc(Br)c1`, the inhibition was 12.9% (active). `CCc1c(O)nc(SCC(=O)NCc2ccco2)[nH]c1=O` was tested, and the inhibition was -0.2% (inactive). In the case of `O=c1/c(=C/c2ccc(O)c([N+](=O)[O-])c2)sc2nc3ccccc3n12`, the inhibition was 8.42% (inactive). In the case of `COc1cc(NC(=O)c2cccc(COCC(F)(F)C(F)F)c2)cc(OC)c1OC`, the inhibition was -1.01% (inactive). For `CCc1ccccc1NC(=O)c1cccc(NC(=O)/C=C/c2ccco2)c1`, the inhibition was -2.87% (inactive). For `COc1ccc2c(c1)c(C(=O)CN1CCOCC1)c(C)n2C`, the inhibition was 5.7% (inactive). With `COC(=O)CCSC(=S)N1CCOCC1` the inhibition was -0.58% (inactive). In the case of `COc1ccc(/C=N/c2c(-c3ccc(OC)cc3)nc3n2CCS3)cc1`, the inhibition was -0.71% (inactive). For `O=S(=O)(Nc1ccc(N2CCCCC2)cc1)c1ccc(F)c(F)c1`, the inhibition was 1.08% (inactive). In the case of `COC(=O)Cc1c(C)c2ccc(OCc3nn[nH]n3)c(C)c2oc1=O`, the inhibition was 0.72% (inactive). For `COc1ccccc1OCc1ccc(C(=O)NCC2CCCO2)o1` (stereo not drawn), the inhibition was 1.7% (inactive). For `c1ccc(-n2nnc(-c3cccnc3)n2)cc1`, the inhibition was 1.76% (inactive). With `O=C(O)C(Cc1ccccc1)N1C(=O)/C(=C/c2cccs2)SC1=S` (stereo not drawn) the inhibition was 17.4% (active). In the case of `COc1ccc(-c2noc(C3CCCN(S(=O)(=O)c4cccc(Cl)c4C)C3)n2)cc1OC` (stereo not drawn), the inhibition was 1.44% (inactive). For `CCCC(=O)OCCNc1cc(Sc2nc3ccccc3[nH]2)c2nonc2c1[N+](=O)[O-]`, the inhibition was 9.67% (inactive). In the case of `C=CCN1C(=NC(=O)CCC(=O)O)SC2CS(=O)(=O)CC21` (stereo not drawn), the inhibition was 0.93% (inactive). For `CNc1cc(Cl)c2nonc2c1[N+](=O)[O-]`, the inhibition was 11.9% (inactive). `COc1cc(NC(=O)Nc2ccc(Cl)c(Cl)c2)c(C(=O)O)cc1OC` was tested, and the inhibition was 0.76% (inactive). For `O=C(CCC(=O)OC(C(=O)c1ccccc1)c1ccccc1)Nc1ccccc1` (stereo not drawn), the inhibition was -0.93% (inactive). With `O=C(c1ccccc1)N1CCN(Cc2c[nH]c3ccccc23)CC1` the inhibition was -4.61% (inactive). `O=C(O)Cn1cc(/C=N/NC(=O)c2cc3cc(Br)ccc3o2)c2ccccc21` was tested, and the inhibition was -0.33% (inactive). `CCC(=O)NC1CCN(C(=S)NC)CC1` was tested, and the inhibition was -4.03% (inactive). With `COC(=O)C1NN=C(C(=O)c2ccccc2)C1c1ccccc1` (stereo not drawn) the inhibition was -3.17% (inactive). For `Cc1ccc(-c2nc3ccccc3s2)cc1NC(=S)NC(=O)/C=C/c1ccco1`, the inhibition was 3.24% (inactive). `COc1ccc(NC(=O)CNc2cccc(C#N)c2)cc1Cl` was tested, and the inhibition was 0.65% (inactive). In the case of `COCCn1nnnc1C(C(C)C)N(Cc1cccnc1)Cc1cc2cc(OC)ccc2[nH]c1=O` (stereo not drawn), the inhibition was 0.94% (inactive). For `CC1=C(C(=O)OCc2ccccc2)C(c2ccsc2)NC(=O)N1C` (stereo not drawn), the inhibition was 0.99% (inactive). With `COc1cc(/C=c2\sc3n(c2=O)C(c2ccccc2)C(c2ccccc2)=NN=3)ccc1O` (stereo not drawn) the inhibition was -0.15% (inactive). With `Cc1ccc(C(=O)C(OC(=O)CCC(=O)Nc2cccc(C)c2)c2ccccc2)cc1` (stereo not drawn) the inhibition was 14.9% (active). With `CC(O)CCC(=O)NNC(=S)Nc1ccccc1` (stereo not drawn) the inhibition was 2.51% (inactive). `O=C(CN1CCN(Cc2ccccc2)CC1)N/N=C/c1cccnc1` was tested, and the inhibition was 1.02% (inactive). With `COc1cc(/C=N/N=C2/C(=O)Nc3ccccc32)ccc1O` the inhibition was 1.01% (inactive). In the case of `Cc1cc(C=C2C(=O)c3ccccc3C2=O)c(C)n1-c1cccc(C(=O)O)c1`, the inhibition was 7.28% (inactive). For `Cc1cc(/C=C2/C(=N)N3C(c4ccccc4)=CSC3=NC2=O)c(C)n1-c1ccccc1`, the inhibition was -4.29% (inactive). `Cn1c2ccccc2c2cc(C(=O)N3CCOCC3)sc21` was tested, and the inhibition was 5.13% (inactive). In the case of `Cc1cc(C(F)F)n2ncc(C(=O)NCc3ccc(F)cc3)c2n1`, the inhibition was 3.5% (inactive). For `O=c1[nH]c(CSc2ncc(C(F)(F)F)cc2Cl)nc2cc(C(F)(F)F)ccc12`, the inhibition was -1.09% (inactive). In the case of `CC(=O)Nc1cccc(OCc2ccc(S(=O)(=O)Cc3ccccc3)cc2)c1`, the inhibition was -12.3% (inactive). For `CCOP(=O)(C1=C(O)C(=O)C(C(C)(C)C)=CC1=O)c1ccccc1` (stereo not drawn), the inhibition was 19.3% (active). For `Cn1c(SCc2ccccc2)nnc1-c1cnccn1`, the inhibition was -1.68% (inactive). `COc1ccc(/C=N/NC(=O)CN(CCc2ccccc2)S(=O)(=O)c2ccc(NC(C)=O)cc2)cc1OC` was tested, and the inhibition was 1.25% (inactive). With `C/C(=N\O)c1cc(Cl)cc(Cl)c1O` the inhibition was -5.49% (inactive). In the case of `CCOC(=O)c1ccc(N2N=C(C)/C(=C/C=C/c3ccco3)C2=O)cc1`, the inhibition was 3.89% (inactive). With `CC(C)CNC(C)C(=O)Nc1ccc(S(N)(=O)=O)cc1` (stereo not drawn) the inhibition was -3.38% (inactive). `Clc1ccc(-c2csc(Nc3cccnc3)n2)cc1` was tested, and the inhibition was -1.87% (inactive). `COc1cccc(-c2cc(-c3cccnc3)nc(N)c2C#N)c1` was tested, and the inhibition was 2.15% (inactive). For `Cc1occc1-c1n[nH]c(=S)n1-c1ccccc1`, the inhibition was 12.8% (active). `O=C(NNS(=O)(=O)c1ccccc1)c1sccc1-n1cccc1` was tested, and the inhibition was -3.8% (inactive). `CCOC(=O)c1cc2sccc2n1CC(=O)C(C)(C)C` was tested, and the inhibition was -4.29% (inactive). In the case of `COc1ccc(CSc2nnc(NC(C)=O)s2)cc1[N+](=O)[O-]`, the inhibition was -1.4% (inactive). With `Cc1ccc(-n2nc3c(c2NC(=O)c2c(-c4ccccc4Cl)noc2C)CSC3)cc1` the inhibition was 4.33% (inactive). In the case of `CCn1c(CSc2nc3ccccc3s2)nnc1SCC(=O)c1ccc(O)cc1O`, the inhibition was 13% (active). In the case of `COc1cccc2c(=O)n(CC(=O)N3CCc4ccccc43)ccc12`, the inhibition was 1.33% (inactive). In the case of `Nc1ncnc2c1ncn2[C@@H]1O[C@H](CO)[C@@H](O)[C@H]1O`, the inhibition was -4.56% (inactive). In the case of `Cc1ccc(C)c(S(=O)(=O)NCCOC(=O)Nc2sc(=S)n(C)c2C)c1`, the inhibition was 6.71% (inactive). In the case of `COc1ccc(C(=O)Cc2ccc(OC)c(OC)c2)c(OC)c1`, the inhibition was 14.1% (active). In the case of `COC(=O)c1ccccc1CCC(C)=O`, the inhibition was -1.25% (inactive). In the case of `CNc1ccc(/C=C(\C#N)c2ccccn2)cc1[N+](=O)[O-]`, the inhibition was 13.2% (active). In the case of `CC(C)C(NC(=O)C1CCC(C(C)(C)C)CC1)C(=O)NCc1cccnc1` (stereo not drawn), the inhibition was 5% (inactive). `CC(C)S(=O)(=O)C/C(N)=N/OS(=O)(=O)c1ccc(Cl)cc1` was tested, and the inhibition was 0.64% (inactive). With `CCc1ccc(Nc2nc3ccccc3c(=O)s2)cc1` the inhibition was -0.12% (inactive). `CN(NC(=O)Nc1ccccc1)c1cnn(C)c(=O)c1Cl` was tested, and the inhibition was 4.46% (inactive). With `O=C(COC(=O)c1c[nH]c(=O)[nH]c1=O)Nc1ccccc1` the inhibition was -4.87% (inactive). `Cn1c(=O)c2c(ncn2CC(O)CNc2cccc(Cl)c2)n(C)c1=O` (stereo not drawn) was tested, and the inhibition was -0.25% (inactive).
